Records with an inconclusive call do not appear. Calls of active or inactive are those of the source. How the source made its calls, unless noted: active means hit-call score of the fitted dose curve at least 0.9, where 1 is the maximum; inactive means score below 0.9.
experiment: STM_H9_OrnithineISnorm_perc: Stemina devTOX quickPredict H9 human embryonic stem cell (hESC)-based Assay for Ornithine (ORN) Metabolite Biomarker, Normalized (AID 2283712);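 further: ornithine released into spent medium during last day measured by mass spectrometry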
Method in brief: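 Metabolite endpoint from spent media of pluripotent H9 cells treated 72 h with daily re-feeding; ornithine measured by UPLC-HRMS against its 13C spike-in and referenced to the median 0.1% DMSO vehicle response.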

Compound	outcome	AC50
Clc1ccc(C(c2ccc(Cl)cc2)C(Cl)(Cl)Cl)cc1	inactive	–
CCN(CC)N=O	inactive	–
COc1cc(C=O)cc2c1[C@H](COC(N)=O)[C@]1(OC(C)=O)ON2C[C@H]2[C@@H]1N2C(C)=O	–	0.00101 µM (active)
CCCCCCCCn1sccc1=O	–	43 µM (active)
O=P(OCCCl)(OCCCl)OCCCl	inactive	–
CNC(=O)Oc1cccc2c1OC(C)(C)C2	inactive	–
ClC1=C(Cl)[C@]2(Cl)[C@H]3[C@H]([C@@H]4C=C[C@H]3C4)[C@@]1(Cl)C2(Cl)Cl	inactive	–
O=[N+]([O-])c1ccc(Oc2ccc(Cl)cc2Cl)cc1	–	68.7 µM (active)
O=C1CCCO1	inactive	–

experiment: STM_H9_CystineISnorm_perc: Stemina devTOX quickPredict H9 human embryonic stem cell (hESC)-based Assay for Cystine (CYSS) Metabolite Biomarker, Normalized (AID 2283713)
Method in brief: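 Normalized cystine level in conditioned medium from the final 24h of a 72h treatment of pluripotent H9 cells (daily media and compound renewal). Quantified by UPLC-HRMS with C13-labeled internal standard; scaled to median of 0.1% DMSO vehicle wells.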

Compound	outcome	AC50
Clc1ccc(C(c2ccc(Cl)cc2)C(Cl)(Cl)Cl)cc1	inactive	–
CCN(CC)N=O	inactive	–
COc1cc(C=O)cc2c1[C@H](COC(N)=O)[C@]1(OC(C)=O)ON2C[C@H]2[C@@H]1N2C(C)=O	–	0.0003 µM (active)
CCCCCCCCn1sccc1=O	–	11.5 µM (active)
O=P(OCCCl)(OCCCl)OCCCl	inactive	–
CNC(=O)Oc1cccc2c1OC(C)(C)C2	inactive	–
ClC1=C(Cl)[C@]2(Cl)[C@H]3[C@H]([C@@H]4C=C[C@H]3C4)[C@@]1(Cl)C2(Cl)Cl	inactive	–
O=[N+]([O-])c1ccc(Oc2ccc(Cl)cc2Cl)cc1	–	29.8 µM (active)
O=C1CCCO1	inactive	–

experiment: STM_H9_OrnCyssISnorm_ratio: Stemina devTOX quickPredict H9 human embryonic stem cell (hESC)-based Assay for Ornithine (ORN):Cystine (CYSS) Ratio (AID 2283714; active means hit-call score of the fitted dose curve at least 0.9, where 1 is the maximum)
Method in brief: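 UPLC-HRMS of spent media: ORN/CYSS ratio of internal-standard-normalized percentages, DMSO (0.1%) baseline. Pluripotent H9 hESCs, 72h exposure, daily re-dosing with fresh media; last 24h media collected.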

Compound	AC50	outcome
COc1cc(C=O)cc2c1[C@H](COC(N)=O)[C@]1(OC(C)=O)ON2C[C@H]2[C@@H]1N2C(C)=O	0.000797 µM (active)	–
CCCCCCCCn1sccc1=O	22.4 µM (active)	–
CNC(=O)Oc1cccc2c1OC(C)(C)C2	–	inactive
O=[N+]([O-])c1ccc(Oc2ccc(Cl)cc2Cl)cc1	50 µM (active)	–

experiment: CEETOX_H295R_MTT_cell_viability: Viability Assessment in the CeeTox HT-H295R MTT Assay (AID 2283718);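 on AC50: curve fitted both ways so AC50 may mark viability loss or gain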
Method in brief: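 Human H295R adrenal cells, prestimulated 48 h with 10 uM forskolin, were exposed 48 h to chemicals in 0.1% DMSO. Viability was measured in the same wells by MTT (0.5 mg/ml, 4 h, 37 C), absorbance 570/650 nm, as percent of controls.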

Compound	outcome	AC50
c1ccc2c(c1)-c1cccc3cccc-2c13	inactive	–
CC(C)(O)c1cnn2c(-c3ccc(F)c(-c4c(F)cccc4C#N)c3)cnc2n1	inactive	–
CCOc1cccc(C2(N3CCN(c4ccccc4)CC3)CCC(C)CC2)c1 (centres undefined)	inactive	–
O=C(Nc1ccccc1)c1ccccc1I	inactive	–
O=P(OCCCl)(OCCCl)OCCCl	inactive	–
CNC(=O)Oc1cccc2c1OC(C)(C)C2	–	1.52 µM (active)
c1ccc(N=Nc2ccccc2)cc1	inactive	–

— PubChem BioAssay (EPA / NIEHS)
